Measured values from PubChem BioAssay (NCI).
The panel holds about 83,000 compounds, 20% with a hit somewhere; the sample as a whole holds those more often.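 How to read the values: 0–100, growth inhibition (40 = 60% inhibited); 0, no net growth; -100 to 0, cell death (-40 = 40% of starting cells died; -100 = all dead).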 The source made the active and inactive calls. The calls were made as follows: active = growth percent below 10; inactive = the rest.

What was measured:
Assay in all cases: NCI-60 one-dose screen, 48 h (100 = growth as untreated, 0 = no growth, -100 = all killed)
Conditions in all cases: 10 µM unless noted
RPMI-8226 leukemia = system: RPMI-8226 leukemia
OVCAR-8 ovarian = system: OVCAR-8 ovarian
OVCAR-5 ovarian = system: OVCAR-5 ovarian
OVCAR-4 ovarian = system: OVCAR-4 ovarian
SK-OV-3 ovarian = system: SK-OV-3 ovarian
IGROV1 ovarian = system: IGROV1 ovarian
OVCAR-3 ovarian = system: OVCAR-3 ovarian
HS 578T breast = system: HS 578T breast
NCI/ADR-RES ovarian = system: NCI/ADR-RES ovarian
T-47D breast = system: T-47D breast
BT-549 breast = system: BT-549 breast
MDA-MB-435 melanoma = system: MDA-MB-435 melanoma
SW-620 colon = system: SW-620 colon
MCF7 breast = system: MCF7 breast
HCT-116 colon = system: HCT-116 colon
HCC-2998 colon = system: HCC-2998 colon
KM12 colon = system: KM12 colon

Measured: growth

CN(C)c1ccc(C2Nc3ccccc3-n3cccc32)cc1 (centres undefined)
inactive: RPMI-8226 leukemia 80.2% | OVCAR-8 ovarian 94.5% | OVCAR-5 ovarian 72% | OVCAR-4 ovarian 87.1% | SK-OV-3 ovarian 104% | IGROV1 ovarian 55% | OVCAR-3 ovarian 92.8% | HS 578T breast 95.5% | NCI/ADR-RES ovarian 105% | T-47D breast 55.6% | BT-549 breast 99.8% | MDA-MB-435 melanoma 96.5% | SW-620 colon 97.6% | MCF7 breast 38.4% | HCT-116 colon 97.4% | HCC-2998 colon 85.2% | KM12 colon 97.7%

Oc1ccc(Nc2nccc(-c3ccc4ccccc4c3)n2)cc1
inactive: RPMI-8226 leukemia 18.3% | OVCAR-8 ovarian 31.6% | OVCAR-5 ovarian 66.9% | OVCAR-4 ovarian 65.5% | SK-OV-3 ovarian 57.4% | IGROV1 ovarian 36.3% | OVCAR-3 ovarian 34.3% | HS 578T breast 42.8% | NCI/ADR-RES ovarian 14.7% | T-47D breast 48.7% | BT-549 breast 48.2% | SW-620 colon 31.8% | MCF7 breast 20.2% | HCT-116 colon 23.2% | HCC-2998 colon 60.4% | KM12 colon 27.4%
active: MDA-MB-435 melanoma 8.01%

CN(C)CCOc1ccc(-c2nc3ccc(-c4nc5ccc(N6CCN(C)CC6)cc5[nH]4)cc3[nH]2)cc1
inactive: RPMI-8226 leukemia 35.5% | OVCAR-8 ovarian 63.6% | OVCAR-5 ovarian 83% | OVCAR-4 ovarian 68% | SK-OV-3 ovarian 69.5% | IGROV1 ovarian 90% | OVCAR-3 ovarian 94.9% | HS 578T breast 76.4% | NCI/ADR-RES ovarian 108% | T-47D breast 55.3% | BT-549 breast 74.2% | MDA-MB-435 melanoma 61.2% | SW-620 colon 66.3% | MCF7 breast 35.5% | HCT-116 colon 48.3% | HCC-2998 colon 99% | KM12 colon 57.3%

COc1ccc(C(=O)/C=C/c2c[n+](=O)c3ccc(F)cc3n2[O-])cc1
inactive: RPMI-8226 leukemia 109% | OVCAR-8 ovarian 83.5% | OVCAR-5 ovarian 97.2% | OVCAR-4 ovarian 106% | SK-OV-3 ovarian 106% | IGROV1 ovarian 133% | OVCAR-3 ovarian 102% | HS 578T breast 102% | NCI/ADR-RES ovarian 101% | T-47D breast 93.1% | BT-549 breast 103% | MDA-MB-435 melanoma 119% | SW-620 colon 109% | MCF7 breast 98.9% | HCT-116 colon 103% | HCC-2998 colon 104% | KM12 colon 113%

O=C(CNC1C2CC3CC(C2)CC1C3)Sc1nnc2sc3ccccc3n12 (centres undefined)
inactive: RPMI-8226 leukemia 97.3% | OVCAR-8 ovarian 106% | OVCAR-5 ovarian 100% | OVCAR-4 ovarian 87.6% | SK-OV-3 ovarian 94.2% | IGROV1 ovarian 104% | OVCAR-3 ovarian 98.2% | HS 578T breast 89.5% | NCI/ADR-RES ovarian 99.2% | T-47D breast 87.2% | BT-549 breast 98% | MDA-MB-435 melanoma 101% | SW-620 colon 94.8% | MCF7 breast 88.7% | HCT-116 colon 93.6% | HCC-2998 colon 113% | KM12 colon 101%

O=C(/C=C/c1cccc(Br)c1)c1ccccc1
inactive: RPMI-8226 leukemia 23.6% | OVCAR-8 ovarian 88.7% | OVCAR-5 ovarian 83.2% | OVCAR-4 ovarian 90.6% | SK-OV-3 ovarian 82.1% | IGROV1 ovarian 84.8% | OVCAR-3 ovarian 98.3% | HS 578T breast 101% | NCI/ADR-RES ovarian 103% | T-47D breast 52% | BT-549 breast 76.6% | MDA-MB-435 melanoma 80.9% | SW-620 colon 69.9% | MCF7 breast 12.6% | HCT-116 colon 47.1% | HCC-2998 colon 96.4% | KM12 colon 70.9%

CC1=N/C(=C\c2cccc(Br)c2)C(=O)O1
inactive: RPMI-8226 leukemia 108% | OVCAR-8 ovarian 105% | OVCAR-5 ovarian 106% | OVCAR-4 ovarian 110% | SK-OV-3 ovarian 102% | IGROV1 ovarian 106% | OVCAR-3 ovarian 103% | HS 578T breast 107% | NCI/ADR-RES ovarian 107% | T-47D breast 97.3% | BT-549 breast 109% | MDA-MB-435 melanoma 107% | SW-620 colon 104% | MCF7 breast 102% | HCT-116 colon 103% | HCC-2998 colon 111% | KM12 colon 106%

CCC(c1ccc(O)cc1)C(CC)c1ccc(O)c(F)c1 (centres undefined)
inactive: RPMI-8226 leukemia 63.7% | OVCAR-8 ovarian 98.4% | OVCAR-5 ovarian 93.5% | OVCAR-4 ovarian 75.3% | SK-OV-3 ovarian 99% | IGROV1 ovarian 83% | OVCAR-3 ovarian 85.3% | HS 578T breast 73.9% | NCI/ADR-RES ovarian 81.8% | T-47D breast 65.8% | BT-549 breast 92.9% | MDA-MB-435 melanoma 75.1% | SW-620 colon 93.7% | MCF7 breast 103% | HCT-116 colon 59% | HCC-2998 colon 96.4% | KM12 colon 82.6%

COc1ccc(OCC(=O)Nc2ccc(-c3nc4ccccc4s3)cc2C)cc1
inactive: RPMI-8226 leukemia 66% | OVCAR-8 ovarian 113% | OVCAR-5 ovarian 78.1% | OVCAR-4 ovarian 55% | SK-OV-3 ovarian 99.5% | IGROV1 ovarian 35.2% | OVCAR-3 ovarian 102% | HS 578T breast 87.8% | NCI/ADR-RES ovarian 85% | T-47D breast 30.4% | BT-549 breast 91.9% | MDA-MB-435 melanoma 101% | SW-620 colon 97% | MCF7 breast 29.9% | HCT-116 colon 74% | HCC-2998 colon 90.4% | KM12 colon 107%

O=C(CO[N+](=O)[O-])Nc1ccc(C(=O)/C=C/c2ccc(Cl)cc2)cc1
inactive: OVCAR-8 ovarian 27.2% | OVCAR-5 ovarian 66.9% | OVCAR-4 ovarian 76.1% | SK-OV-3 ovarian 89.3% | HS 578T breast 89.7% | NCI/ADR-RES ovarian 29.9% | T-47D breast 55.5% | BT-549 breast 18.9%
active: RPMI-8226 leukemia -14.2% | IGROV1 ovarian -26% | OVCAR-3 ovarian 0.332% | MDA-MB-435 melanoma -2.76% | SW-620 colon -61.8% | MCF7 breast 1.64% | HCT-116 colon -49.2% | HCC-2998 colon -61.3% | KM12 colon -60.6%

CCC(=O)Oc1ccc(/C(=C(\C)c2ccccc2)c2ccc(OCCN(CC)CC)cc2)cc1
inactive: RPMI-8226 leukemia 68.2% | OVCAR-8 ovarian 87.9% | OVCAR-5 ovarian 91.7% | OVCAR-4 ovarian 87.5% | SK-OV-3 ovarian 91.4% | IGROV1 ovarian 92.7% | OVCAR-3 ovarian 97.8% | HS 578T breast 51.9% | NCI/ADR-RES ovarian 93% | T-47D breast 43.8% | BT-549 breast 86.3% | MDA-MB-435 melanoma 76.1% | SW-620 colon 79.4% | MCF7 breast 37.9% | HCT-116 colon 62.1% | HCC-2998 colon 103% | KM12 colon 80.3%

C=CCSc1nnc(-c2ccc(C(C)(C)C)cc2)n1-c1cccc(C(F)(F)F)c1
inactive: RPMI-8226 leukemia 17.4% | OVCAR-8 ovarian 32.1% | OVCAR-5 ovarian 77.3% | OVCAR-4 ovarian 44.4% | SK-OV-3 ovarian 61.5% | IGROV1 ovarian 54.5% | OVCAR-3 ovarian 40.9% | HS 578T breast 45.5% | NCI/ADR-RES ovarian 22.9% | BT-549 breast 19.3% | MDA-MB-435 melanoma 52.5% | MCF7 breast 12.1% | HCT-116 colon 13.3% | HCC-2998 colon 51.1% | KM12 colon 27.1%

C[C@@H]1CC[C@@H]2[C@@H]1[C@H](OC(=O)/C=C/c1ccccc1)[C@]1(C3CCCCC3)C[C@@H](OC(=O)CO)[C@@]2(C)O1
active: HS 578T breast -22.4% | BT-549 breast 0.688%
inactive: RPMI-8226 leukemia 44.9% | OVCAR-8 ovarian 45.2% | OVCAR-5 ovarian 96% | OVCAR-4 ovarian 74.8% | SK-OV-3 ovarian 81.4% | IGROV1 ovarian 81.3% | OVCAR-3 ovarian 75.1% | NCI/ADR-RES ovarian 51.1% | T-47D breast 42.8% | MDA-MB-435 melanoma 87.9% | MCF7 breast 38.3% | HCT-116 colon 52% | HCC-2998 colon 78% | KM12 colon 69.1%

Cc1cc2c(cc1C)NC1=C(N2)OC(c2c3ccccc3cc3ccccc23)C1=O (centres undefined)
inactive: RPMI-8226 leukemia 30.6% | OVCAR-5 ovarian 13.9% | OVCAR-4 ovarian 75.5% | SK-OV-3 ovarian 52% | IGROV1 ovarian 17.4% | OVCAR-3 ovarian 23.3% | HS 578T breast 32.5% | SW-620 colon 19.3%
active: OVCAR-8 ovarian -27.4% | NCI/ADR-RES ovarian -41.7% | BT-549 breast 0.106% | MDA-MB-435 melanoma -7.13% | MCF7 breast 5.73% | HCT-116 colon -5.82% | HCC-2998 colon 7.57% | KM12 colon 9.94%

COc1ccc(C(=O)/C=C/c2cc3ccccc3[nH]c2=O)cc1
active: OVCAR-3 ovarian -19% | NCI/ADR-RES ovarian -5.27% | SW-620 colon -21% | HCT-116 colon 8.02% | KM12 colon -32%
inactive: RPMI-8226 leukemia 15.3% | OVCAR-8 ovarian 20.4% | OVCAR-5 ovarian 52.2% | OVCAR-4 ovarian 58.6% | SK-OV-3 ovarian 53% | IGROV1 ovarian 50.5% | HS 578T breast 53.6% | T-47D breast 33.8% | BT-549 breast 21.3% | MDA-MB-435 melanoma 29.9% | MCF7 breast 15%

CCN(CC)CCCCNc1ccc(NCCCCN(CC)CC)c2c1C(=O)c1ccccc1C2=O
inactive: RPMI-8226 leukemia 47.8% | OVCAR-8 ovarian 72.9% | OVCAR-5 ovarian 114% | OVCAR-4 ovarian 84.1% | SK-OV-3 ovarian 122% | IGROV1 ovarian 71.8% | OVCAR-3 ovarian 91.5% | HS 578T breast 101% | NCI/ADR-RES ovarian 83.4% | T-47D breast 122% | BT-549 breast 95.6% | MDA-MB-435 melanoma 56% | MCF7 breast 79.1% | KM12 colon 26.9%
active: SW-620 colon -7.96% | HCT-116 colon -58.4%

Nc1cc(-c2nc3sccn3c2-c2ccnc(NCCCNS(=O)(=O)c3ccc(F)cc3)n2)ccc1F
inactive: RPMI-8226 leukemia 23% | OVCAR-8 ovarian 46.5% | OVCAR-5 ovarian 61% | OVCAR-4 ovarian 55.2% | SK-OV-3 ovarian 73.6% | IGROV1 ovarian 39.9% | OVCAR-3 ovarian 79.4% | NCI/ADR-RES ovarian 47.7% | T-47D breast 15.4% | BT-549 breast 52.2% | MDA-MB-435 melanoma 22.9% | SW-620 colon 54.7% | MCF7 breast 37.4% | HCT-116 colon 36.8% | HCC-2998 colon 90.3% | KM12 colon 59.7%

COc1ccc(-c2cc(C(=O)N=Nc3c(O)[nH]c4ccccc34)no2)cc1
inactive: RPMI-8226 leukemia 96.9% | OVCAR-8 ovarian 103% | OVCAR-5 ovarian 97.7% | OVCAR-4 ovarian 105% | SK-OV-3 ovarian 103% | IGROV1 ovarian 102% | OVCAR-3 ovarian 108% | HS 578T breast 95.3% | NCI/ADR-RES ovarian 102% | T-47D breast 98% | BT-549 breast 109% | MDA-MB-435 melanoma 102% | SW-620 colon 96.9% | MCF7 breast 95.1% | HCT-116 colon 100% | HCC-2998 colon 107% | KM12 colon 101%
